In the library only some 2.3% were active in any assay of this set; here they are far more common.
CCT chaperon mod: High-Throughput Screening for Modulators of Cytosolic Chaperonin Activity | purified chaperonin ATPase assay, HTRF ADP detection, 30 min | 360,000 compounds, 0.3% hits | activity change, % (test concentration not listed), hits read low; in the data active = activity change below about -30%; note: % is set by controls: 0 for no effect and ±100 for the full control effect
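Enzyme 40 or 20 nM (batch-dependent) in Tris pH 7.4/KCl/MgCl2/DTT; cpd 76 uM single point; ATP 10 uM; 30 min 37 °C; Transcreener ADP HTRF detection, 30 min RT; ratio 665/615.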
Mm-Cpn inhibitor: Inhibitors of TCP-1 ring complex (TRiC) of Methanococcus maripaludis (MmCpn): qHTS. AID 504842, 2011. Potency, µM (series often up to 76.9 µM), without a hit: top-dose activity, negative = inhibition, actives largely listed as inhibitors. purified Mm-Cpn ATPase, ADP Transcreener TR-FRET. 330,000 compounds, 0.031% hits. Chaperonin Mm-Cpn (Methanococcus maripaludis); note: potency is the fitted concentration of half-maximal effect; % is set by controls: 0 for no effect and ±100 for the full control effect; nearly all actives have a fitted effect of over 80% in size
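Purified archaeal chaperonin (25 nM final) was preincubated with compound for 10 min at 37°C, then ATP (10 uM final) was added for 30 min at 37°C in Tris pH 7.4/KCl/MgCl2/DTT buffer. ADP was quantified by HTRF Transcreener TR-FRET.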
aSyn rescue: qHTS of alpha-syn Inhibitors. Potency, µM (top dose mostly 46.1 µM), inactives show top-dose growth rescue (activation), usual class: activators. 370,000 compounds, 0.14% hits. Yeast expressing alpha-synuclein, growth rescue, BacTiter-Glo, 24 h; note: potency is the fitted concentration of half-maximal effect; % of control where 0% means no effect; nearly all actives have a fitted effect of over 65% in size
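Rescue of yeast growth: cells expressing toxic alpha-synuclein, induced in galactose at OD600 0.02, incubated with compound 24 h at 30 C. ATP luminescence quantified growth; inhibitors of toxicity appear as activators.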
FUS suppressor: qHTS for Suppressors of FUS Proteinopathy: Primary screen using FUS-linked yeast assay. Potency, µM (top dose mostly 76.6 µM), usual class: activators. AID 1347120, 2019. S. cerevisiae FUS-expressing, growth rescue, OD600, 24 h. 390,000 compounds, 0.24% hits;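 note: potency is the fitted concentration of half-maximal effect; plate controls were DMSO vehicle for no effect and reference control for full effect; nearly all actives have a fitted effect of over 55% in size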
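Compound concentration series was pinned onto galactose-induced FUS-expressing yeast seeded at OD 0.005. Plates sat 24hr at 30C; absorbance at 600 nm gave growth. DMSO served as background control.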
TDP-43 yeast inh: qHTS of TDP-43 Inhibitors. 410,000 compounds, 1.8% hits. Potency, µM (series often up to 46.1 µM), without a hit: top-dose growth rescue (activation), most hits filed as activators. TDP-43 expressing yeast growth rescue, BacTiter-Glo, 24 h; note: potency is the fitted concentration of half-maximal effect; % of control where 0% means no effect; nearly all actives have a fitted effect of over 50% in size
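Cell-based yeast growth screen: TDP-43 expression induced in galactose, inoculum OD600=0.02 after raffinose pregrowth to mid-log. Read-out BacTiter-Glo luminescence at 24 hr, 30 deg C; inhibition of toxicity seen as signal increase.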
Abeta rescue: qHTS for compounds that reverse cellular toxicity of Amyloid beta (A-beta) peptide in yeast: Primary Screen. yeast expressing A-beta42, growth rescue, OD600, 48 h; response scale: 0% DMSO, 100% iron-clioquinol control. Potency, µM (highest dose often 46.1 µM), actives largely listed as activators. 410,000 compounds, 0.063% hits; note: potency is the fitted concentration of half-maximal effect; nearly all actives have a fitted effect of over 55% in size
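Yeast growth medium received pinned compounds, then yeast cells expressing toxic A-beta were added; plates incubated at 30 C for 48 hr. Growth read as absorbance at 600 nm, normalized to DMSO and equimolar FeCl3 plus clioquinol controls.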
An asterisk follows results filed as active. Unless noted, calls come from the whole dose curve; as a rule, active = well fitted curve in the direction sought with a large enough effect; inconclusive = small, poorly fitted or top-dose-only effect, or another doubt; inactive = no such curve, though single readings can be large; an effect the other way counts as inactive or inconclusive.

For S=C(NCC1CCCO1)c1ccc(Br)cc1 (stereo not given) the results were CCT chaperon mod -1, Mm-Cpn inhibitor -1%, aSyn rescue -8%, FUS suppressor inactive, TDP-43 yeast inh 11µM* and Abeta rescue inactive.
For O=C(/C=C/c1cccs1)NC(=S)NNC(=O)c1ccccc1O the results were CCT chaperon mod -4, Mm-Cpn inhibitor 0%, aSyn rescue 11%, FUS suppressor inactive, TDP-43 yeast inh -32% and Abeta rescue inactive.
O=C(Nc1ccc(Cl)cc1)c1cc2c(cc1O)[nH]c1ccccc12 was read as CCT chaperon mod -4, Mm-Cpn inhibitor -1%, aSyn rescue -13%, FUS suppressor inactive, TDP-43 yeast inh 4µM* and Abeta rescue inactive.
For CCc1cc(=O)oc2cc(OCC(=O)OC)c(Cl)cc12 the results were CCT chaperon mod 0, Mm-Cpn inhibitor -2%, aSyn rescue 1%, FUS suppressor inactive, TDP-43 yeast inh 11µM* and Abeta rescue inactive.
Screening CCCCN(C(=O)c1oc2ccc(OCC)cc2c1C)c1c(N)n(CCCC)c(=O)[nH]c1=O returned CCT chaperon mod -1, Mm-Cpn inhibitor 1%, aSyn rescue -2%, TDP-43 yeast inh 16% and Abeta rescue inactive.
Screening N#Cc1nc(-c2cccs2)oc1NCc1ccc2c(c1)OCO2 returned CCT chaperon mod -1, Mm-Cpn inhibitor -8%, aSyn rescue 1%, FUS suppressor inactive, TDP-43 yeast inh 28µM* and Abeta rescue inactive.
COc1ccc2c(CC(=O)Nc3ncc(C)s3)coc2c1 was read as CCT chaperon mod -3, Mm-Cpn inhibitor -7%, aSyn rescue -8%, FUS suppressor inactive and Abeta rescue inactive.
CC1(C)CC(=O)C=C(Nc2ccccc2NC(=O)c2ccc(F)cc2F)C1 was read as FUS suppressor inactive.
COC(=O)CCCC(=O)Nc1ccc(Cl)c(Cl)c1 was read as CCT chaperon mod -1, Mm-Cpn inhibitor 0%, aSyn rescue -4%, FUS suppressor inactive, TDP-43 yeast inh 10µM* and Abeta rescue inactive.
For COc1ccc(-c2nnc(SCC(=O)NN=Cc3c(O)ccc4ccccc34)n2-c2ccc(OC)cc2)cc1 the results were FUS suppressor inactive.
Screening CC(C)c1ccc(Nc2nc(Nc3ccc(Cl)cc3)nc(N3CCOCC3)n2)cc1 returned aSyn rescue 5%.
`C1=Cc2ccccc2/C1=C(\Cc1ccncc1)Oc1ccncc1` gave aSyn rescue -9%.
Screening CSc1nnc(NC(=O)Cc2coc3cc(C)ccc23)s1 returned FUS suppressor inactive, TDP-43 yeast inh 23% and Abeta rescue inactive.
`COc1ccc(-n2cnnc2SCc2cnc(-c3ccccc3)s2)cc1` gave CCT chaperon mod 0, Mm-Cpn inhibitor 1%, aSyn rescue 0%, FUS suppressor inactive, TDP-43 yeast inh 20µM* and Abeta rescue inactive.
COc1ccc(C(=O)NNC(=S)NC(=O)/C=C/c2cccs2)cc1 was read as CCT chaperon mod -1, Mm-Cpn inhibitor 0%, aSyn rescue 7.1µM*, FUS suppressor inactive, TDP-43 yeast inh inconclusive and Abeta rescue 8.9µM*.
`O=C(NCCc1c[nH]c2ccccc12)OCc1cn(-c2ccc(Cl)cc2)nn1` gave FUS suppressor inactive.
For COc1ccc(C(=O)Nc2ccc(N3CCOCC3)c(C(F)(F)F)c2)cc1OC the results were aSyn rescue 3%, FUS suppressor inactive, TDP-43 yeast inh 20µM* and Abeta rescue inactive.
For CCCN1C(=O)c2ccccc2NC1c1ccc(OC)cc1O (stereo not given) the results were CCT chaperon mod -86*, Mm-Cpn inhibitor 1%, aSyn rescue -13%, FUS suppressor inactive, TDP-43 yeast inh -13% and Abeta rescue inactive.
Screening O=C(Cc1cccc(C(F)(F)F)c1)OCN1C(=O)c2ccccc2C1=O returned CCT chaperon mod 2, Mm-Cpn inhibitor 0%, aSyn rescue 24%, FUS suppressor inactive, TDP-43 yeast inh 35µM* and Abeta rescue inactive.
COc1ccc(CCN=c2c([N+](=O)[O-])nn(-c3cccc(C)c3)n2O)cc1OC was read as CCT chaperon mod -2, Mm-Cpn inhibitor 0%, aSyn rescue -1%, FUS suppressor inactive, TDP-43 yeast inh 18µM* and Abeta rescue inactive.
Screening COc1cccc(-c2nn3c(-c4ccco4)nnc3s2)c1 returned CCT chaperon mod 0, Mm-Cpn inhibitor -3%, FUS suppressor inactive, TDP-43 yeast inh 7.1µM* and Abeta rescue inactive.
Cc1ccc(C)c2c1cc(C)c1nnc(SCC(=O)c3cccs3)n12 was read as CCT chaperon mod -1, Mm-Cpn inhibitor -8%, aSyn rescue 16%, FUS suppressor inactive, TDP-43 yeast inh 22µM* and Abeta rescue inactive.
Screening COC(=O)c1c(NC(=O)C2Cc3ccccc3C(=O)O2)sc2c1CCCC2 (stereo not given) returned CCT chaperon mod -1, Mm-Cpn inhibitor inconclusive, aSyn rescue -3%, FUS suppressor inactive, TDP-43 yeast inh 24% and Abeta rescue inactive.
`CC1(C(=O)Nc2ccc(Cl)c(C(F)(F)F)c2)Cc2c(-c3ccccc3)ccnc2O1` (stereo not given) gave CCT chaperon mod 0, aSyn rescue -6%, FUS suppressor inactive, TDP-43 yeast inh 5% and Abeta rescue inactive.
Screening CCOc1ccccc1NC(=O)c1nc(SCc2ccccc2F)ncc1Cl returned aSyn rescue -2%.
COc1cccc(C(=O)NCC(c2ccc(N(C)C)cc2)N2CCc3ccccc32)c1OC (stereo not given) was read as FUS suppressor inactive, TDP-43 yeast inh 12% and Abeta rescue inactive.
Screening Cc1cc(C)c2c(-n3cccc3)n[nH]c2n1 returned CCT chaperon mod 1, Mm-Cpn inhibitor 0%, aSyn rescue 1%, FUS suppressor inactive, TDP-43 yeast inh -10% and Abeta rescue inactive.
For CCOC(=O)N1CCC(NC(=O)c2cc3c(-c4ccc(OC)c(OC)c4)nn(C)c3s2)CC1 the results were CCT chaperon mod -4, Mm-Cpn inhibitor 2%, aSyn rescue -4%, FUS suppressor inactive, TDP-43 yeast inh -1% and Abeta rescue inactive.
Cc1c(C=O)c2ccccn2c1C(=O)c1ccccc1 was read as CCT chaperon mod 1, Mm-Cpn inhibitor -2%, aSyn rescue 18µM*, FUS suppressor inactive, TDP-43 yeast inh inconclusive and Abeta rescue inactive.

Source: PubChem (National Center for Advancing Translational Sciences (NCATS))
